{"source": "PubChem BioAssay AID1259240", "about": "(Keith Lab, Institute of Cancer Science, University of …, 2017)", "note": "Activity calls are given as the source filed them. No stated cut-off is given here; in the data, active means fold change mostly below about -2 (no sharp cut-off); inactive means mostly above about -1.8.", "data": [{"test": "modulation of TERT promoter-driven luciferase – cell-based, luciferase reporter, human, primary screen (AID 1259240)", "details": "A2780 TERT promoter luciferase reporter, 16 h; at 20 µM, fold versus average of vehicle-only wells", "values": [{"molecule": "CC(C)C(NS(=O)(=O)c1ccc2c(c1)oc(=O)n2C)C(=O)NCc1cccs1", "note": "(stereo not given)", "fold change": "-1.35 (inactive)"}, {"molecule": "CC(=O)NCCNC(=O)c1cccn2c(=O)c3c4c(sc3nc12)CCCC4", "fold change": "-1.41 (inactive)"}, {"molecule": "Cc1ccc2c(C)nc(NC3=NCN(C4CCCC4)CN3)nc2c1", "fold change": "-2 (inactive)"}, {"molecule": "c1ccc(CNc2nc3ccccc3n3cnnc23)nc1", "fold change": "1.11 (inactive)"}, {"molecule": "Cc1ccccc1-c1nc(CSCC(=O)O)c(C)o1", "fold change": "-1.01 (inactive)"}, {"molecule": "O=C(ON=C1CCCC1)c1sc2ccccc2c1Cl", "fold change": "-1.7 (inactive)"}, {"molecule": "CN(C)c1ccc(/C=c2\\sc3nc(-c4ccco4)nn3c2=O)cc1", "fold change": "1.37 (inactive)"}, {"molecule": "COc1ccc(Nc2c(-c3c[nH]c4ccccc34)nc3cnccn23)cc1", "fold change": "-1.09 (inactive)"}, {"molecule": "FC(F)(F)c1ccc2c(c1)C1C=CCC1C(c1ccncc1)N2", "note": "(stereo not given)", "fold change": "-1.04 (inactive)"}, {"molecule": "O=C(c1ccc(CSCc2ccccc2F)o1)N1CCN(c2ccc(N3CCOCC3)nn2)CC1", "fold change": "1.7 (inactive)"}, {"molecule": "O=C(Nc1ccc2nc3n(c(=O)c2c1)CCCCC3)C(=O)N1CCOCC1", "fold change": "1.01 (inactive)"}, {"molecule": "CN1C(=O)/C(=C/c2cn(CC(=O)N3CCCc4ccccc43)c3ccccc23)c2ccccc21", "fold change": "1.47 (inactive)"}, {"molecule": "Cc1ccc(-c2n[nH]c3c2C(c2cccc([N+](=O)[O-])c2)NC3=O)cc1", "note": "(stereo not given)", "fold change": "1.04 (inactive)"}, {"molecule": "O=C(O)c1c2c(nc3ccc(S(=O)(=O)N4CCC(C(=O)N5CCCCCC5)CC4)cc13)CCCC2", "fold change": "1.03 (inactive)"}, {"molecule": "CN(C(=O)c1ccc2c(=O)n3c(nc2c1)CCCCC3)c1ccc(F)cc1", "fold change": "-1.12 (inactive)"}, {"molecule": "c1ccc(-c2nnc3ccc(NCCCN4CCc5ccccc5C4)nn23)cc1", "fold change": "-1.21 (inactive)"}, {"molecule": "COc1cc(-c2nc3s/c(=C\\c4cccs4)c(=O)n3n2)cc(OC)c1OC", "fold change": "1.19 (inactive)"}, {"molecule": "Cc1ccc2[nH]cc(S(=O)(=O)c3ccc(F)cc3)c(=O)c2c1", "fold change": "-1.06 (inactive)"}, {"molecule": "COc1cccc(NC2SC(=O)N(c3ccccc3)C2=O)c1", "note": "(stereo not given)", "fold change": "1.28 (inactive)"}, {"molecule": "CC1=C(C(N)=O)C(c2ccc(O)cc2)n2nc(CCCO)nc2N1", "note": "(stereo not given)", "outcome": "inactive"}, {"molecule": "Fc1ccc(-c2nnc3ccc(NCCN4CCOCC4)nn23)cc1", "fold change": "-1.13 (inactive)"}, {"molecule": "COc1ccc(OC)c(NC(=O)CSc2nc(-c3cccs3)nc3c2c(=O)n(C)c(=O)n3C)c1", "fold change": "1.71 (inactive)"}, {"molecule": "COC(=O)CSc1nnc2c3c4c(sc3nc(C)n12)CCCC4", "fold change": "-1.45 (inactive)"}, {"molecule": "Cc1ccc(-c2cc(C(F)F)n3ncc(C(=O)N4CC(C)OC(C)C4)c3n2)cc1", "note": "(stereo not given)", "fold change": "-2.07 (active)"}, {"molecule": "O=C1Nc2ccccc2N(O)N1c1cc(-c2cccc(Cl)c2)no1", "fold change": "1.45 (inactive)"}, {"molecule": "Cc1c(C(=O)N2CC(C)CC(C)C2)sc2ncn(CC(=O)N3CCC(C)CC3)c(=O)c12", "note": "(stereo not given)", "fold change": "-1.37 (inactive)"}, {"molecule": "CN(CC(=O)O)S(=O)(=O)c1cccc2cccnc12", "fold change": "-1.07 (inactive)"}, {"molecule": "CCc1cccc(Nc2nc3ccccc3n3cnnc23)c1", "fold change": "-4.16 (active)"}, {"molecule": "CC(C)C(NS(=O)(=O)c1cccc2nsnc12)C(=O)N1CCCCCC1", "note": "(stereo not given)", "fold change": "1.11 (inactive)"}, {"molecule": "Cc1nc2cc(-c3ccc(Cl)cc3)nn2c(C)c1CCC(=O)O", "fold change": "-16.5 (active)"}, {"molecule": "O=C(Cn1c(=O)n(Cc2ccco2)c(=O)c2ccccc21)Nc1ccc(Cl)cc1Cl", "fold change": "-1.13 (inactive)"}, {"molecule": "CCN(CC)CCNC(=O)CN1C(=O)COc2ccc(S(=O)(=O)N3CCOCC3)cc21", "fold change": "-1.1 (inactive)"}, {"molecule": "COc1cc2c(c(OC)c1)C(c1ccc(Br)cc1)CC(=O)N2", "note": "(stereo not given)", "fold change": "1.09 (inactive)"}, {"molecule": "CCOc1ccc2c(c1)CN(Cc1ccc(Cl)cc1)CO2", "fold change": "-1.71 (inactive)"}, {"molecule": "Nc1ccc(-c2nc3cc(N)c(Cl)cc3[nH]2)cc1", "fold change": "-4.84 (active)"}, {"molecule": "COc1ccc2cc3c(N)nn(C(=O)Cn4nc([N+](=O)[O-])c(Br)c4C)c3nc2c1", "fold change": "-1.45 (inactive)"}, {"molecule": "COC(=O)CSCc1nc2ccccc2[nH]c1=O", "fold change": "-1.41 (inactive)"}, {"molecule": "CCOC(=O)N1CCC(Nc2c(N3CCCC3)c(=O)c2=O)CC1", "fold change": "-1.12 (inactive)"}, {"molecule": "Cc1c(C(=O)N2CCOCC2)sc2nc3n(c(=O)c12)N=C(c1ccc(Cl)cc1)CS3", "fold change": "1.21 (inactive)"}, {"molecule": "Cc1ccccc1-n1cnc2c(sc3nc(N4CCOCC4)c4c(c32)CC(C)(C)OC4)c1=O", "fold change": "-1.84 (inactive)"}]}]}
